For nine compounds, growth inhibition results are on record in PubChem BioAssay (NCI).

The panel holds about 79,000 compounds, 15% with a hit somewhere; the sample as a whole holds those more often. Unmarked numbers belong to inactive results. Calls of active or inactive are those of the source. Cut-off read from the data, not from the text of the source: active = growth inhibition above about 70%; inactive = the rest.

The nature of assay [1]: NCI Yeast Anticancer Drug Screen. Data for the rad50 strain (AID 155).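 Note: 0% = growth of vehicle-only cultures of the same strain.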 As to conditions: S. cerevisiae rad50 strain growth inhibition, hits give high values. The procedure, abridged:
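Yeast carrying a defined DNA repair defect were exposed to test compounds, and growth was compared with vehicle-treated controls to give percent inhibition.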

The nature of assay [2]: NCI Yeast Anticancer Drug Screen. Data for the mec2-1 strain (AID 157). As to conditions: S. cerevisiae mec2-1 strain, hits give high values. The procedure, abridged: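 mec2-1 yeast strain, carrying an alteration in DNA damage repair or cell cycle control, was exposed to compounds; growth inhibition was measured relative to vehicle-treated controls.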
A short description of assay [3]: NCI Yeast Anticancer Drug Screen. Data for the sgs1 mgt1 strain (AID 161).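 Note: 0% = growth of cultures given vehicle only.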 As to conditions: S. cerevisiae sgs1 mgt1 strain, hits give high values. The procedure, abridged:
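Yeast cells carrying a defined DNA-repair defect were exposed to test compounds. Growth inhibition was measured relative to vehicle-treated controls.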

The nature of assay [4]: NCI Yeast Anticancer Drug Screen. Data for the cln2 rad14 strain (AID 165).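 Note: 0% = growth equal to vehicle treated cultures.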 As to conditions: S. cerevisiae cln2 rad14 strain, hits give high values. The method, boiled down: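 Yeast carrying cln2 and rad14 alterations (cell cycle control and DNA damage repair) were exposed to compounds. Growth inhibition was measured against vehicle-treated controls.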
Assay [5] can be described thus: NCI Yeast Anticancer Drug Screen. Data for the bub3 strain (AID 167). As to conditions: S. cerevisiae bub3 mutant strain, hits give high values. The procedure, abridged: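 Compounds were applied to a genetically altered yeast strain carrying a cell-cycle control defect. Growth inhibition was scored against vehicle-treated controls.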
Assay [6] can be described thus: NCI Yeast Anticancer Drug Screen. Data for the mlh1 rad18 strain (AID 175). As to conditions: S. cerevisiae mlh1 rad18 strain growth inhibition, hits give high values. The method, boiled down:
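Growth inhibition of the yeast strain was measured after compound exposure and expressed relative to vehicle-treated controls. The strain carries defined defects in DNA damage repair.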

Setting [7] is: at 5.0 µM (retest, dose inferred, filed as 0.5).
[8] abbreviates: at 50.0 µM (retest, dose inferred, filed as 5.0).

Turning to `O=C(Nc1cccc2ccccc12)OCCCCCCl`, the growth inhibition in assay [1] (setting [7]) was -2%; in assay [1] (setting [8]) it was 97% (active); in assay [1] (at 50.0 µM), 97% (active); in assay [2] (setting [7]), -2%; in assay [2] (setting [8]) it was 96% (active); in assay [2] (at 50.0 µM) it was 97% (active). In addition, the growth inhibition in assay [3] (setting [7]) was 1%; in assay [3] (setting [8]) it was 98% (active); in assay [3] (at 50.0 µM) it was 97.1% (active); in assay [4] (setting [7]), -6%; in assay [4] (setting [8]), 95% (active); in assay [4] (at 50.0 µM), 95.5% (active). For the same compound, the growth inhibition in assay [5] (setting [7]) is -5%; in assay [5] (setting [8]), 93% (active); in assay [5] (at 50.0 µM), 97.2% (active); in assay [6] (setting [7]) it was -16%; in assay [6] (setting [8]), 93% (active); in assay [6] (at 50.0 µM), 97.4% (active).

As to `CCc1ccc2c(-c3ccccc3)c3ccccc3c(-c3ccccc3)c2c1`, the growth inhibition in assay [1] (setting [7]) is 0%; in assay [1] (setting [8]) it was -4%; in assay [1] (at 50.0 µM), -7.9%; in assay [2] (setting [7]) it was 3%; in assay [2] (setting [8]) it was -10%; in assay [2] (at 50.0 µM) it was -5.6%. For the same compound, the growth inhibition in assay [3] (setting [7]) was 1%; in assay [3] (setting [8]), 6%; in assay [3] (at 50.0 µM), -9.25%; in assay [4] (setting [7]), -4%; in assay [4] (setting [8]), -11%; in assay [4] (at 50.0 µM) it was 34.9%. The growth inhibition in assay [5] (setting [7]) was -4%; in assay [5] (setting [8]), -8%; in assay [5] (at 50.0 µM), 7.35%; in assay [6] (setting [7]), -1%; in assay [6] (setting [8]), -8%; in assay [6] (at 50.0 µM), 0.05%.

Regarding `Cc1ccc(NC(=S)N(CCC#N)C2CCCCC2)cc1C`, the growth inhibition in assay [1] (setting [7]) was -12%; in assay [1] (setting [8]), -10%; in assay [1] (at 50.0 µM) it was 21.9%; in assay [2] (setting [7]), -22%; in assay [2] (setting [8]) it was -21%; in assay [2] (at 50.0 µM), -7.55%. Further, the growth inhibition in assay [3] (setting [7]) is -6%; in assay [3] (setting [8]) it was 10%; in assay [3] (at 50.0 µM), 10.3%; in assay [4] (setting [7]), -2%; in assay [4] (setting [8]) it was 3%; in assay [4] (at 50.0 µM) it was 0.5%. Besides, the growth inhibition in assay [5] (setting [7]) was 7%; in assay [5] (setting [8]) it was 7%; in assay [5] (at 50.0 µM) it was 1.85%; in assay [6] (setting [7]) it was -27%; in assay [6] (setting [8]), -28%; in assay [6] (at 50.0 µM), 14.6%.

For `O=C1c2ccccc2C(=O)N1CCn1ccc(NC(c2ccccc2)(c2ccccc2)c2ccccc2)nc1=O`, the growth inhibition in assay [1] (setting [7]) is 48%; in assay [1] (setting [8]) it was 48%; in assay [1] (at 50.0 µM), 66.3%; in assay [2] (setting [7]), 28%; in assay [2] (setting [8]), 28%; in assay [2] (at 50.0 µM), 74.9% (active). Further, the growth inhibition in assay [3] (setting [7]) was 50%; in assay [3] (setting [8]), 50%; in assay [3] (at 50.0 µM), 67.2%; in assay [4] (setting [7]), 5%; in assay [4] (setting [8]) it was 5%; in assay [4] (at 50.0 µM), 80.6% (active). Moreover, the growth inhibition in assay [5] (setting [7]) was 27%; in assay [5] (setting [8]), 27%; in assay [5] (at 50.0 µM) it was 79.2% (active); in assay [6] (setting [7]), 44%; in assay [6] (setting [8]), 44%; in assay [6] (at 50.0 µM) it was 65.3%.

For `Cc1cc(C=Nc2ccccc2)c(O)c2ncccc12`, the growth inhibition is 19% in assay [1] (setting [7]); 96% (active) in assay [1] (setting [8]); 98.8% (active) in assay [1] (at 50.0 µM); 10% in assay [2] (setting [7]); 95% (active) in assay [2] (setting [8]); 99.3% (active) in assay [2] (at 50.0 µM). Also, the growth inhibition was 15% in assay [3] (setting [7]); 98% (active) in assay [3] (setting [8]); 94.9% (active) in assay [3] (at 50.0 µM); 8% in assay [4] (setting [7]); 98% (active) in assay [4] (setting [8]); 83.7% (active) in assay [4] (at 50.0 µM). Further, the growth inhibition in assay [5] (setting [7]) is 0%; in assay [5] (setting [8]) it was 98% (active); in assay [5] (at 50.0 µM), 99.1% (active); in assay [6] (setting [7]) it was 14%; in assay [6] (setting [8]), 99% (active); in assay [6] (at 50.0 µM) it was 99.2% (active).

In the case of `Cc1ccc(NC(=O)Oc2ccc(C(C)(C)C)cc2Br)cc1NC(=O)Oc1ccc(C(C)(C)C)cc1Br`, the growth inhibition was 8% in assay [1] (setting [7]); 26% in assay [1] (setting [8]); 40.1% in assay [1] (at 50.0 µM); -4% in assay [2] (setting [7]); 13% in assay [2] (setting [8]); 60% in assay [2] (at 50.0 µM). Also, the growth inhibition in assay [3] (setting [7]) is 3%; in assay [3] (setting [8]) it was 14%; in assay [3] (at 50.0 µM) it was 49.7%; in assay [4] (setting [7]) it was 2%; in assay [4] (setting [8]), 11%; in assay [4] (at 50.0 µM), 19.9%. Further, the growth inhibition was 0% in assay [5] (setting [7]); 28% in assay [5] (setting [8]); 28.4% in assay [5] (at 50.0 µM); 4% in assay [6] (setting [7]); 53% in assay [6] (setting [8]); 79.2% (active) in assay [6] (at 50.0 µM).

For `CCC/C=C1/OC(=O)C2=C[C@H]3CC[C@]21[C@]1(OC(=O)C2=C1CCC=C2)[C@H]3CCC`, the growth inhibition is 0% in assay [1] (setting [7]); 96% (active) in assay [1] (setting [8]); 88.2% (active) in assay [1] (at 50.0 µM); 14% in assay [2] (setting [7]); 97% (active) in assay [2] (setting [8]); 88.9% (active) in assay [2] (at 50.0 µM). Also, the growth inhibition in assay [3] (setting [7]) was 17%; in assay [3] (setting [8]), 96% (active); in assay [3] (at 50.0 µM) it was 87.8% (active); in assay [4] (setting [7]) it was -6%; in assay [4] (setting [8]) it was 96% (active); in assay [4] (at 50.0 µM) it was 86.9% (active). The growth inhibition was 2% in assay [5] (setting [7]); 93% (active) in assay [5] (setting [8]); 88.3% (active) in assay [5] (at 50.0 µM); 14% in assay [6] (setting [7]); 95% (active) in assay [6] (setting [8]); 90.5% (active) in assay [6] (at 50.0 µM).

`N#Cc1cc2c(cc1Cl)Sc1nccn1S2(=O)=O`: the growth inhibition was 5% in assay [1] (setting [7]); 36% in assay [1] (setting [8]); 28.4% in assay [1] (at 50.0 µM); 6% in assay [2] (setting [7]); 52% in assay [2] (setting [8]); 34.7% in assay [2] (at 50.0 µM). The growth inhibition in assay [3] (setting [7]) is 19%; in assay [3] (setting [8]), 63%; in assay [3] (at 50.0 µM), 43.7%; in assay [4] (setting [7]), -1%; in assay [4] (setting [8]), 17%; in assay [4] (at 50.0 µM), 39.2%. The growth inhibition in assay [5] (setting [7]) was 10%; in assay [5] (setting [8]) it was 90% (active); in assay [5] (at 50.0 µM), 76.7% (active); in assay [6] (setting [7]), 2%; in assay [6] (setting [8]), 62%; in assay [6] (at 50.0 µM), 64%.

With `Oc1ccccc1C1CCCCC1`, the growth inhibition in assay [1] (setting [7]) was 1%; in assay [1] (setting [8]) it was 38%; in assay [1] (at 50.0 µM) it was 88.5% (active); in assay [2] (setting [7]), 3%; in assay [2] (setting [8]) it was 17%; in assay [2] (at 50.0 µM), 84.3% (active). The growth inhibition in assay [3] (setting [7]) was 0%; in assay [3] (setting [8]) it was 47%; in assay [3] (at 50.0 µM), 96.1% (active); in assay [4] (setting [7]), 4%; in assay [4] (setting [8]) it was -10%; in assay [4] (at 50.0 µM), 46.6%. In addition, the growth inhibition was -9% in assay [5] (setting [7]); 6% in assay [5] (setting [8]); 73.2% (active) in assay [5] (at 50.0 µM); 4% in assay [6] (setting [7]); 46% in assay [6] (setting [8]); 93.2% (active) in assay [6] (at 50.0 µM).
